Sampled rows, rich in hits. Any-hit rate of the full collection: about 1%.
C-LANA FP – inhibitors of KSHV C-LANA binding to DNA, primary screen, biochemical, fluorescence polarization, FAM-LBS DNA, MBP-C-LANA, single point | Kaposi's sarcoma herpesvirus LANA C-terminal domain (residues 932-1162) DNA binding | inhibition, % at 9 µM | 340,000 tested, 0.078% active | AID 504423, 2011;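 active = highest replicate inhibition at or above 60% at 9 µM, even if other replicates fall short; inactive = all replicates below 60% inhibition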
cardiac RTF act – cardiac RTF calcium sensitivity activators, primary screen, biochemical, IANBD-TnC fluorescence, EC20 calcium; Troponin I, cardiac muscle (Homo sapiens) + Troponin T, cardiac muscle (Homo sapiens) + …; IANBD-labeled TnC RTF fluorescence at EC20 calcium; 0% EC20 calcium, 100% full calcium; activation, % at 7.2 µM; 340,000 tested, 0.24% active; AID 493008, 2010;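 active = activation above the mean over all tested compounds plus 3 SD, cut at about 30% in these data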;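 note: rise in fluorescence read as greater calcium sensitivity of cardiac thin filaments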
Cardiac RTF inh – cardiac RTF calcium sensitivity inhibitors, primary screen, biochemical, IANBD-TnC fluorescence, EC70 calcium | Troponin I, cardiac muscle (Homo sapiens) + Troponin T, cardiac muscle (Homo sapiens) + … | IANBD-labeled cardiac RTF, Ca2+ fluorescence | inhibition, % at 7.15 µM | 340,000 tested, 0.12% active | AID 493244, 2011;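 active = inhibition above the mean inhibition of all tested compounds plus 3 SD, cut at about 17% in these data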;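 note: assay run at fixed EC70 calcium of 1.6 mM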
Keap1 Nrf2 FP – Keap1-Nrf2 protein-protein interaction inhibitors, primary screen, biochemical, fluorescence polarization, single point; Kelch-like ECH-associated protein 1 (Homo sapiens), Q14145; Keap1 Kelch-Nrf2 peptide fluorescence polarization, 1536-well; inhibition, % at 9.4 µM; 340,000 tested, 0.15% active; in the data active = inhibition above about 12%;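 note: human Keap1 Kelch domain with fluorescein labeled Nrf2 9mer peptide probe; higher means more block of Keap1 binding to Nrf2 peptide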
Target sequence (Q14145 whole entry, looked up, the tested form may be a part): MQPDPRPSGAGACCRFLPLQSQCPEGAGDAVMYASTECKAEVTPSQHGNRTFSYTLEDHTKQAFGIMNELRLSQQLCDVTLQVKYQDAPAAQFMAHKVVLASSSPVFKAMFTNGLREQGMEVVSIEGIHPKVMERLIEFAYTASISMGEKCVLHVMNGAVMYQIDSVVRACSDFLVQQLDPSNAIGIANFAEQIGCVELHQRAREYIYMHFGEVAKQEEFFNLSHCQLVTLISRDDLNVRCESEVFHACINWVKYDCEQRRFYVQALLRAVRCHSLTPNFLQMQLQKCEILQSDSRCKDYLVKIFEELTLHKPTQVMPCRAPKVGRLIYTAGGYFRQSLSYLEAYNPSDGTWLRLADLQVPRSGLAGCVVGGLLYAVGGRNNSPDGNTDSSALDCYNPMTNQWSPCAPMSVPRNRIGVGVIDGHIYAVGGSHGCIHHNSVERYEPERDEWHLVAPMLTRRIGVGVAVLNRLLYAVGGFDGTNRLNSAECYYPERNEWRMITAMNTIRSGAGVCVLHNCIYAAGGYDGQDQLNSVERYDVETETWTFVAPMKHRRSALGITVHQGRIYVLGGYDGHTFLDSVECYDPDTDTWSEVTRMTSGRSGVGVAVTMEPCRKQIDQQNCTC
LANA-H2B inh – blockers of LANA interaction with H2A/H2B – biochemical, FP readout, HTS, primary screen; Protein LANA1 (Human herpesvirus 8 type P (isolate GK18)), Q9QR71; cell-free LANA-H2A/H2B peptide, fluorescence polarization; inhibition, % (no concentration beside the values); 320,000 tested, 0.6% active; in the data active = inhibition mostly above about 10%, no sharp cut-off; inactive = mostly below about 6.7%
Keap1 TSA – Keap1 Kelch domain binders by thermal stabilisation, dose response, biophysical, thermal shift, RT-PCR instrument, cherry-pick. AID 651823, 2012. shares compounds with Keap1 Nrf2 FP. delta Tm; active compounds read high. max delta Tm, degrees C. 400 tested, 8% active; in the data active = max delta Tm above about 0.48 degrees C
Sypro dye melt – Sypro Orange dye melt without protein, dose response, artefact control for Keap1-Nrf2 interaction inhibitor project, biochemical, thermal shift counterscreen, cherry-pick; shares compounds with Keap1 Nrf2 FP; Sypro Orange dye-only thermal melt, no protein, delta Tm; top dose 26 µM; delta Tm, degrees C (concentration not given with the values); 140 tested, under 10 active;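 active = at highest dose tested, delta Tm positive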
Hits are given with their value; 0 = inactive; - = no result given; + = active, no number.

SMILES	C-LANA FP	cardiac RTF act	Cardiac RTF inh	Keap1 Nrf2 FP	LANA-H2B inh	Keap1 TSA	others
O=C(COC(=O)/C=C/c1cccc(Cl)c1)NC1CC1	0	0	0	24	19	0	Sypro dye melt=0
c1ccc(-n2ncc3c(NCC4CCCO4)ncnc32)cc1 (stereo not given)	0	0	0	12	0	0
CC12CCC(=O)C=C1CCC1C2CCC2(C)C(c3csc(N)n3)CCC12 (stereo not given)	0	0	0	0	-	-
O=c1ccc2cc3c4c(c2o1)CCCN4CCC3	0	129	0	38	0	0
Cc1noc(NS(=O)(=O)c2ccc(NC(=O)C(F)(F)C(F)(F)C(F)(F)F)cc2)c1C	-	-	-	-	0	-
Cc1cc[n+](-c2[nH]c(=O)sc2/C=N/N=C(\[O-])c2ccccc2)cc1C	62	55	0	43	-	0
O=[N+]([O-])c1ccc(CSc2nc3ncc(Br)cc3[nH]2)cc1	-	-	-	-	0	-
O=C(CSc1nc2ccccc2c(=O)n1CCCN1CCOCC1)Nc1ccccc1OC(F)F	0	0	0	19	0	0	Sypro dye melt=0
N=c1c(C(=O)NC2CCCC2)cc2c(=O)n3ccccc3nc2n1C1CCCCC1	0	0	0	17	0	0
CCCCCNC(=O)C1CC(=O)OC12CCCCC2 (stereo not given)	0	0	0	0	0	-
COc1cc2c3nnc(-c4ccc(F)cc4)c-3cn(Cc3ccc(C)cc3)c2cc1OC	0	41	0	13	0	0
CC1CCCN(S(=O)(=O)c2ccc3c(c2)c(=O)nc2ccccn23)C1 (stereo not given)	0	0	0	0	0	-
COc1ccc2c(c1)c1nc3ccccc3nc1n2CC(=O)OC(C)C	0	0	0	24	0	0	Sypro dye melt=0
O=C(c1ccc(NS(=O)(=O)c2ccc(Cl)c(Cl)c2)cc1)N1CCOCC1	0	0	0	0	-	-
Cc1cc(C(=O)N2CCCC(C(=O)c3cccc(C(F)(F)F)c3)C2)n[nH]1 (stereo not given)	0	0	0	0	0	-
CC1(C)S[C@@H]2[C@H](NC(=O)[C@H](N)c3ccccc3)C(=O)N2[C@H]1C(=O)O	0	0	0	0	0	-
O=C(O)CN1C(=O)/C(=C\c2cc(Br)ccc2OCc2ccccc2Cl)SC1=S	0	0	0	0	0	-
CCCCc1c(O)nc(SCC(=O)N2CCOCC2)n(-c2ccccc2OC)c1=O	0	0	0	0	0	-
Nc1cc(C(F)(F)F)ccc1C(=O)O	0	0	0	0	0	-
O=C(CCn1ccc2cc(S(=O)(=O)N3CCCC3)ccc21)NCCc1ccccc1	0	0	0	0	0	-
Fc1ccc(C2=CC(c3ccco3)n3ncnc3N2)cc1 (stereo not given)	0	70	0	19	0	0
N=c1c(C(=O)NCc2ccc(F)cc2)cc2c(=O)n3ccccc3nc2n1Cc1cccnc1	0	0	0	13	0	0	Sypro dye melt=0
CCCN(CCC)S(=O)(=O)c1ccc(C)cc1	0	0	0	0	0	-
N#CCCN(CCC#N)C(=O)C1c2ccccc2Oc2ccccc21	95	0	0	64	114	0	Sypro dye melt=0
CC(C)(C)N(Cc1ccccc1)C(=O)COC(=O)C1CC(=O)N(Cc2ccccc2)C1 (stereo not given)	0	0	0	0	-	-
SMILES	C-LANA FP	cardiac RTF act	Cardiac RTF inh	Keap1 Nrf2 FP	LANA-H2B inh	Keap1 TSA	others
CCCCNc1c2c3c(cccc3n(C)c1=O)C(=O)c1ccccc1-2	71	+	0	58	23	0
O=C(C[C@H]1C[C@H](C(=O)N2CCCCC2)[C@@]2(CCc3ccccc3)c3[nH]c4ccc(Cl)cc4c3CCN2C1=O)NCCC1=CCCCC1	0	0	0	0	-	-
CC(C)c1nnc(N2C(=O)C(O)=C(C(=O)c3cccs3)C2c2ccccc2)s1 (stereo not given)	0	0	0	20	-	0
Cc1csc(CNC(=O)C2CCC(=O)N(CCCc3ccccc3)C2)n1 (stereo not given)	0	0	0	0	-	-
Cn1c(=O)c(NCCc2ccccc2)c2c3c(cccc31)C(=O)c1ccccc1-2	101	+	0	45	128	0
CN(CCC#N)C(=O)COC(=O)C1c2ccccc2Oc2ccccc21	0	0	0	0	0	-
COc1ccccc1CNC(=O)c1ccccc1NS(C)(=O)=O	0	0	0	21	-	0
COc1ccc(C(=O)c2ccc(CC#N)s2)cc1	0	0	0	0	0	-
COC(=O)c1ccc(NS(=O)(=O)c2ccc3c(c2)oc(=O)n3C)cc1	0	0	0	0	0	-
O=C(NC1(O)C(=O)c2ccccc2C1=O)c1c(Cl)cccc1Cl	-	-	-	19	0	0	Sypro dye melt=0
COc1ccc(NC(=S)N2CCN(Cc3ccc(C)cc3)CC2)cc1	0	0	0	26	0	0	Sypro dye melt=0
Cn1cc(C2N3CC4(C)CN2CC(C)(C3)C4=O)c2ccccc21 (stereo not given)	0	0	0	0	0	-
O=c1[nH]c(-[n+]2ccccc2)c(/C=N/NC([S-])=Nc2ccccc2)s1	0	0	0	17	0	0
COc1ccc(C2C(C(=O)c3cccs3)=C(O)C(=O)N2c2nncs2)cc1 (stereo not given)	64	32	0	55	30	0
NNc1nc(C(F)(F)F)nc2ccccc12	0	0	0	0	0	-
CCN1CC=C2C(C#N)=C(N)C(C#N)(C#N)C(CCc3ccccc3)C2C1 (stereo not given)	0	35	0	22	25	0
OCC[C@H]1C[C@H](O)[C@@H](O)[C@@]2(CCCc3ccccc3O2)O1	0	0	0	0	0	-
COC(=O)COc1ccc(S(=O)(=O)NCc2ccc3c(c2)OCO3)cc1	0	0	0	0	0	-
CN1/C(=C\C=C(C#N)C#N)C(C)(C)c2ccccc21	0	0	0	45	45	0
COc1cc(/C=C/CN2CCN(CCC(C)C)C(CCO)C2)ccc1O (stereo not given)	0	0	0	18	0	0
Cc1cc[n+](-c2[nH]c(=O)sc2/C=N/NC([S-])=Nc2ccccc2)cc1	0	42	0	32	0	0
O=C(CCCN1C(=O)/C(=C\c2ccco2)SC1=S)Nc1ccc(O)cc1C(=O)O	109	0	0	28	0	0	Sypro dye melt=0
COc1ccc(/C=C/C(=O)OCC(=O)Nc2cccc(S(=O)(=O)NC3=NCCCCC3)c2)cc1	0	0	0	0	0	-

Screens (PubChem BioAssay)
